Results on 14 compounds are retold here after PubChem BioAssay AID588849 (Broad Institute, 2011).

Entries with a potency or affinity are not part of this list. Activity calls are given as the source filed them. How the calls were made is not given here.

In this assay the target is CAAX prenyl protease 2 (Homo sapiens) (UniProt Q9Y256). Description: human Rce1 protease inhibitors, dose response, biochemical, yeast membranes, quenched-peptide fluorescence, cherry-pick (AID 588849). Conditions: yeast membrane fractions expressing human Rce1, quenched-peptide fluorescence, 4 h; series mostly up to 10 µM.
Sequence of CAAX prenyl protease 2 (Homo sapiens) (Q9Y256 whole entry, looked up): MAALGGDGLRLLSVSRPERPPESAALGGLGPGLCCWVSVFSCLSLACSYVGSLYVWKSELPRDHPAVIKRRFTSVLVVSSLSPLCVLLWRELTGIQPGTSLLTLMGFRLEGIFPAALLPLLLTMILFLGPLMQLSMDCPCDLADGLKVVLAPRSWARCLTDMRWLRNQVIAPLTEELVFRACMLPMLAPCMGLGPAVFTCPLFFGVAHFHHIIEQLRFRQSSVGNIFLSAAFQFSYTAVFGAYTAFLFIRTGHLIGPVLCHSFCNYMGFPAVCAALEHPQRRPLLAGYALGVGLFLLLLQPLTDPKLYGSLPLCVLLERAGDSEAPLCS
Regarding `C=CC[N+]1(C)CC[C@]23c4c5ccc(O)c4O[C@H]2C(=O)CC[C@@]3(O)[C@H]1C5` (some centres undefined), the compound was classed as inactive.

On to `COCCCn1c(N)c(C(=O)NCc2ccco2)c2nc3ccccc3nc21`, for which the compound was classed as inactive.

With `C=CCn1c(O)c(C(CC)=Nc2ccc(N(CC)CC)cc2)c(=O)[nH]c1=O`, the compound was called inactive.

With `CN1CCN(c2ccc([N+](=O)[O-])c(Sc3nncn3C)c2)CC1`, the compound was classed as inactive.

For `Cc1ccnc(-n2c(-c3ccco3)nc3ccccc3c2=O)c1`, the outcome was inactive.

In the case of `CCOC(=O)[C@@H]1[C@H]2COc3ccc(Br)cc3[C@@H]2N2C(=O)N(c3cccc(C)c3)C(=O)[C@]12C`, the outcome was inactive.

For the compound `Cc1ccc(-c2cc(-c3ccccc3)cc(-c3ccccc3)[n+]2-c2ccccc2)cc1`, the outcome was inactive.

As to `Cc1nccc2c1[nH]c1ccccc12`, the call was inactive.

In the case of `Cc1ccc(-c2nc3ccc(C)cn3c2CC(=O)N(C)C)cc1`, the call was inactive.

As to `Clc1ccc(C[n+]2c(-c3ccccc3)cc(-c3ccccc3)cc2-c2ccccc2)cc1`, the compound was classed as inactive.

For `Cc1oc(-c2cccs2)nc1CSCC(=O)N1CCC2(CC1)OCCO2`, the outcome was inactive.

As to `COc1ccc2c3c([nH]c2c1)C(C)=NCC3`, the call was inactive.

On to `CN1CC(C(=O)c2ccc(Cl)cc2)C(c2ccc(Cl)cc2Cl)C1` (centres undefined), for which the outcome was inactive.

Consider `c1ccc(CCCN2CCN(CCOC(c3ccccc3)c3ccccc3)CC2)cc1`, for which the call was inactive.
